The values that follow come from PubChem BioAssay (NCATS).

SMILES strings stand for the structures. Several values for one entry are separate records, joined by “and”; a condition that tells them apart may be missing. Equal entries are not always repeated. Inconclusive results are not listed. A structure can be active in one record and inactive in another. Activity calls are given as the source filed them. Unless noted, calls follow the shape of the dose curve; as a rule, active = well fitted curve in the direction sought with a large enough effect; inconclusive = small, poorly fitted or top-dose-only effect, or another doubt; inactive = no such curve, though single readings can be large; an effect the other way counts as inactive or inconclusive.

Test [1] in a line: qHTS profiling of the MIPE4 collection as inhibitors of Plasmodium falciparum (DD2) proliferation (AID 743345; call rule not given here). Conditions: P. falciparum Dd2 in erythrocytes, SYBR Green DNA, 72 h; at 28.5 µM (top of the series) unless noted. The method, boiled down: (§1)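 Parasite DNA was quantified by SYBR Green I fluorescence (ex 485, em 535 nm) after overnight lysis in saponin/Triton buffer at room temperature. Cultures at 0.3% parasitemia and 2.5% hematocrit were first exposed to compound for 72 h at 37 C; signals were normalised to artemisinin (0.29 uM) and vehicle wells.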
Background: qHTS replaces the single test concentration by a dilution series.

Test [2] can be described thus: qHTS profiling of the MIPE4 collection as inhibitors of Plasmodium falciparum (DD2) proliferation (Rep 2) (AID 743346; call rule not given here). Conditions: P. falciparum Dd2 in erythrocytes, SYBR Green DNA, 72 h; at 28.5 µM (top of the series) unless noted. The method, boiled down:
as §1

The nature of test [3]: qHTS profiling of the MIPE4 collection as inhibitors of Plasmodium falciparum (HB3) proliferation (AID 743347; call rule not given here;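 also: plate controls were DMSO vehicle wells for no effect and artemisinin wells for full effect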). The conditions noted are these: P. falciparum HB3 in erythrocytes, SYBR Green DNA, 72 h; at 28.5 µM (top of the series) unless noted. The method, boiled down:
as §1

A short description of test [4]: High-throughput drug toxicity screening in the BPDCN cell line Gen2.2 (AID 1224824; call rule not given here;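 also: cells exposed to compounds for 48 h before reading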). Conditions: Gen2.2 BPDCN cells; at 45.8 µM (top of the series) unless noted. In short, it runs like this:
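Seed 500 exponentially growing Gen2.2 cells/well; add compounds by pin tool; incubate 48 h, 37 °C, 5% CO2; add CellTiter-Glo, 15 min RT; read luminescence. % activity vs DMSO (100%) and bortezomib (0%).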

The nature of test [5]: High-throughput drug toxicity screening in the BPDCN cell line Cal-1 (AID 1224825; call rule not given here). Conditions: Cal-1 BPDCN cell viability, qHTS; at 45.8 µM (top of the series) unless noted. In short, it runs like this: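 CellTiter-Glo luminescence after 48 h compound exposure; percent activity scaled with DMSO as 100% and bortezomib (9.2 uM final) as 0%. Cal-1 cells seeded at 500/well in RPMI, 10% FBS, no phenol red.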

Test [6] is described as follows: qHTS assay for measurement of the activity of small molecule inhibitors on Zika virus induced Caspase-3 activity in human iPSC derived neural progenitor cells (hNPCs) (AID 1224857). Also: nearly all actives have a fitted effect of over 65% in size. Also: potency is read from the fitted curve at half-maximal effect. The method, boiled down: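 Pretreat hNPCs with compound 1 h; infect ZIKV 2 FFU/cell; 6 h 37 C, 5% CO2; Caspase-Glo 3/7, 30 min RT; luminescence; normalize to no-virus and virus-only wells.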

Test [7] in a line: qHTS assay for measurement of the activity of small molecule inhibitors on Zika virus induced Caspase-3 activity in human astrocytoma cells (AID 1224859). Also: potency is read from the fitted curve at half-maximal effect. In short, it runs like this: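 Human SNB-19 astrocytoma cells in RPMI 1640 with 10% FBS receive compound one hour ahead of Zika virus at 2 FFU/cell. After 6 h infection, caspase-3/7 activity is detected by Caspase-Glo luminescence.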

Test [8] in a line: qHTS Screen of the MIPE 4.0 Collection Against Ewings Sarcoma (RDES) (AID 1259252). Also: nearly all actives have a fitted effect of over 35% in size. Also: potency is read from the fitted curve at half-maximal effect. In short, it runs like this:
(§2)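 Dose series incubated 48 h with cells in RPMI plus 5% FBS, glutamine and penicillin/streptomycin; cell viability then quantified via CellTiter-Glo.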

Test [9] is described as follows: qHTS Screen of the MIPE 4.0 Collection Against Ewings Sarcoma (EW8) (AID 1259255). Also: nearly all actives have a fitted effect of over 35% in size. Also: potency is read from the fitted curve at half-maximal effect.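 As to viability: 100% = DMSO-treated cells and 0% = medium-only wells without cells.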 In short, it runs like this:
as §2

The nature of test [10]: qHTS Screen of the MIPE 4.0 Collection Against Ewings Sarcoma (TC32) (AID 1259256). Also: nearly all actives have a fitted effect of over 45% in size. Also: potency is read from the fitted curve at half-maximal effect. In short, it runs like this: as §2
The nature of test [11]: qHTS assay to identify small molecule inhibitors of chordoma cells - UCH-1 (AID 1259355). Also: nearly all actives have a fitted effect of over 55% in size. Also: potency is read from the fitted curve at half-maximal effect. As to activity, negative = inhibition: % is scaled to controls: 0 for no effect and ±100 for the full control effect. The method, boiled down:
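Screening used approved and investigational drugs in 15-point titration against 800 seeded cells per well. A fixed combination of auranofin with camptothecin, doxorubicin, rubitecan and topotecan followed compound addition, and growth was scored by CellTiter-Glo after 48hr.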

Test [12] can be described thus: qHTS assay to identify small molecule inhibitors of chordoma cells - UCH-2 (AID 1259356). Also: % is scaled to controls: 0 for no effect and ±100 for the full control effect.
Test [13] can be described thus: qHTS Screen of the MIPE 4.0 Collection Against Ewings Sarcoma (TC71) (AID 1259253). Also: nearly all actives have a fitted effect of over 40% in size. Also: potency is read from the fitted curve at half-maximal effect. In short, it runs like this: as §2
A short description of test [14]: P-glycoprotein substrates identified in KB-3-1 adenocarcinoma cell line, qHTS therapeutic library screen (AID 1346986). Also: nearly all actives have a fitted effect of over 60% in size. In short, it runs like this: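 Viability by CellTiter-Glo after 72 h compound exposure at 37 degree C, 5% CO2. Cytotoxic call: curve class -1.1 to -2.4, maximum response >50%, AC50 < 10 uM, compared across KB-3-1 and P-gp-overexpressing KB-8-5-11.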

The nature of test [15]: Identifying Small Molecule Inhibitors of Pancreatic Cancer Stem Cells (SN12C, Adherent) (AID 1259358).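 Also: potency is read from the fitted curve at half-maximal effect; cell survival measured after 48 h of compound exposure.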 The method, boiled down: (§3)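 Endpoint: ATP-based luminescence, 48 h drug exposure. Bortezomib at 9.2 uM final as full-kill control; DMSO vehicle as negative control; activity normalized between vehicle and cell-free wells.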
Test [16] can be described thus: Identifying Small Molecule Inhibitors of Pancreatic Cancer Stem Cells (Panc1, Spheroid) (AID 1259359).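 Also: potency is read from the fitted curve at half-maximal effect; compound exposure lasted 48 h before reading.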 The conditions noted are these: Panc1 spheroid cancer stem cell viability. The method, boiled down:
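After a 4 h attachment period, compounds were pinned into wells and cultures held 48 h under standard incubator conditions. Viability was then measured as CellTiter-Glo luminescence following 10 min at room temperature.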

Test [17] in a line: Identifying Small Molecule Inhibitors of Pancreatic Cancer Stem Cells (SN12C, Spheroid) (AID 1259360). Also: potency is read from the fitted curve at half-maximal effect. The conditions noted are these: Potency: SN12C spheroid viability. In short, it runs like this:
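Spheroids grown 14 days in stem cell media on hydrogel-coated nonadherent plates; 2D lines seeded directly. Compounds added after 4 h attachment, 48 h at 37C, 5% CO2; CellTiter-Glo luminescence normalized to DMSO (no inhibition) and no-cell wells (full inhibition).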

Test [18] in a line: Identifying Small Molecule Inhibitors of Pancreatic Cancer Stem Cells (A278, Adherent) (AID 1259361). Also: nearly all actives have a fitted effect of over 35% in size. In short, it runs like this: as §3
Test [19] is described as follows: Identifying Small Molecule Inhibitors of Pancreatic Cancer Stem Cells (Panc1, Adherent) (AID 1259362). Also: potency is read from the fitted curve at half-maximal effect. The conditions noted are these: Potency: viability. The method, boiled down:
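Viability is scored by CellTiter-Glo luminescence 48 h after dosing, expressed as percent activity against vehicle and no-cell references. Spheroid formats rely on cells cultured 14 days in stem cell media beforehand.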

With `COc1cc2nc(N3CCN(C(=O)C4CCCO4)CC3)nc(N)c2cc1OC` (centres undefined), the parasite growth remaining, % of DMSO control (lower = more inhibition) in test [1] was 76.4%. Besides, in test [2], the parasite growth, % of control (lower = inhibition) was 46.2%. The growth, % of control in [3] stood at 11.3%. Besides, the cell viability, % of control (lower = more cytotoxic) in [4] came to 151%. Besides, the viability (% of control) in [5] turned out to be 88.2%. The Potency entry in [6] was “inactive and 13.2 µM (active)”; in test [7], 14.8 µM (active). Moreover, the Potency result in test [8], in test [9], in [10] and in test [12] was “inactive” each time. The activity, negative = inhibition in [11] is -3.3% [at 1.88 µM] (inactive).

In the case of `CC1(C)C(=O)N(CCN2CCC(C(=O)c3ccc(F)cc3)CC2)c2ccccc21`, the parasite growth remaining, % of DMSO control (lower = more inhibition) in [1] came out at 15.4%. In addition, the parasite growth, % of control (lower = inhibition) in test [2] was 26.2%. The molecule also registered a growth, % of control in [3] of 34.5%. The cell viability, % of control (lower = more cytotoxic) in test [4] worked out at 37.4%. The viability (% of control) in [5] is 85.6%. Moreover, the Potency entry in test [6], in [7], in [8], in [13] and in [9] was “inactive” each time.

In the case of `NS(=O)(=O)c1cc(C(=O)O)c(NCc2ccco2)cc1Cl`, the parasite growth remaining, % of DMSO control (lower = more inhibition) in test [1] turned out to be 103%. In addition, in test [3], the growth, % of control was determined as 84.6%. For the same molecule, in [4], the cell viability, % of control (lower = more cytotoxic) came to 75.9%. Moreover, the viability (% of control) in test [5] was 108%. For the same molecule, the Potency result in test [6], in [7], in test [8], in test [13], in test [9] and in test [10] was “inactive” throughout. Also, the Potency entry in [11] and in test [12] was “inactive” throughout.

With `CC(=O)Nc1ccc(O)cc1`, the cell viability, % of control (lower = more cytotoxic) in test [4] came to 105%. For the same molecule, the viability (% of control) in [5] came out at 33.3%. Further, the Potency result in test [6], in [7], in test [8] and in test [13] was “inactive” throughout.

As to `Cc1cc2c(s1)Nc1ccccc1N=C2N1CCN(C)CC1`, the cell viability, % of control (lower = more cytotoxic) in test [4] stood at 199%. The viability (% of control) in test [5] was 115%. Further, the Potency entry in test [6], in test [7], in [8], in [13], in test [9] and in test [10] was “inactive” throughout. Further, the Potency entry in test [11], in [12] and in [14] was “inactive” in each case.

On to `CC1=C(C)C(=O)C(C(CCCCCC(=O)O)c2ccccc2)=C(C)C1=O` (centres undefined), for which the parasite growth remaining, % of DMSO control (lower = more inhibition) in [1] worked out at 87.9%. This molecule showed a parasite growth, % of control (lower = inhibition) in test [2] of 46%. In test [3], this molecule yielded a growth, % of control of 74.4%. Also, the cell viability, % of control (lower = more cytotoxic) in [4] worked out at 195%. Besides, in [5], the viability (% of control) came to 115%. Further, the Potency result in test [6], in test [7], in test [8], in test [13], in [9] and in test [10] was “inactive” in each case. In addition, the Potency result in [11] and in test [12] was “inactive” in each case.

As for `CN1C(C(=O)Nc2ccccn2)=C(O)c2sccc2S1(=O)=O`, the cell viability, % of control (lower = more cytotoxic) in test [4] was 40.6%. Moreover, the viability (% of control) in test [5] came out at 90.4%. The Potency result in [6], in test [7], in [9], in test [10], in test [11] and in [12] was “inactive” in each case. The Potency in test [8] is 5.9 µM (active).

Take `COc1c2occc2cc2ccc(=O)oc12`: in [4], the cell viability, % of control (lower = more cytotoxic) was determined as 109%. The viability (% of control) in [5] amounted to 93.5%. For the same molecule, the Potency entry in test [6], in test [7], in test [8], in test [9], in test [11] and in [12] was “inactive” each time. Moreover, in test [10], the Potency was 3.32 µM (active).

`CC(C)C[C@H](NC(=O)[C@H](Cc1ccccc1)NC(=O)c1cnccn1)B(O)O`: the parasite growth remaining, % of DMSO control (lower = more inhibition) in test [1] turned out to be 7.19%. The parasite growth, % of control (lower = inhibition) in [2] is 7.61%. The growth, % of control in test [3] was 3.13%. Moreover, the cell viability, % of control (lower = more cytotoxic) in test [4] is 3.61%. For the same molecule, in test [5], the viability (% of control) turned out to be 3.36%. The Potency result in test [6] and in test [7] was “inactive” each time. The Potency is 0.0332 µM (active) in [8]; 41.8 nM (active) in [13]; 16.6 nM (active) in test [9]; 0.0372 µM (active) in test [10]; 12.6 nM (active) and 6.3 nM (active) in [11]; 16.6 nM (active) in [15]. In addition, the Potency in test [16] was 1.7 nM (active); in [17], 10.5 nM (active); in test [19], 14.8 nM (active). The IC50 (viability decrease) in test [18] is 3.7 nM (active).
